Inconclusive results are not listed. Entries that show only a call come without a potency. Active and inactive are the calls of the source. The call rests on the fitted dose curve.
Assay: qHTS for Inhibitors of Cell Surface uPA Generation: Wild-type Protective Antigen (WT-PrAg) Counterscreen for Cherry-picked Compounds

Compound | Potency
O=C(c1ccccn1)C1CCCN(Cc2cn[nH]c2-c2cc3ccccc3o2)C1 (centres undefined) | inactive
CCN(CC)c1c([N+](=O)[O-])c(=O)sc2ccccc12 | inactive
COC(=O)C1C(=O)c2c([nH]c(C(=O)OC3CCCCC3)c2C)CC1C (centres undefined) | inactive
CCCn1nnc(NC(=S)NC(=O)c2ccccc2OC)n1 | inactive
CN(C(=O)c1ccccc1C(=O)OCC(=O)NCc1ccccc1)C1CCCCC1 | inactive
O=C(NNC(=O)c1cccc(-n2cccc2)c1)c1ccc(F)cc1 | inactive
CC(C)(C)NC(=O)C(c1cccs1)N(C(=O)c1csnn1)c1ccccc1F (centres undefined) | inactive
Cn1cccc1Cc1nnc(SCC(=O)Nc2ccc3c(c2)OCCO3)n1-c1ccc(F)cc1 | inactive
COCCNS(=O)(=O)c1cc(OC)c(C)cc1C | inactive
CSCC[C@H](NC(=O)[C@H](Cc1ccccc1)n1c(=O)[nH]c2ccccc2c1=O)C(=O)N1CCC[C@@H]1C(=O)O | inactive
CSc1ccccc1OCc1cc(C(=O)NCCCn2nc(C)cc2C)no1 | inactive
COC(=O)CNC(=O)COC(=O)/C=C/c1ccccc1[N+](=O)[O-] | inactive
COC(=O)/C(C#N)=C/c1c(N2CCN(c3ccccc3)CC2)nc2c(C)cccn2c1=O | inactive
O=C1C=C(NNC(=O)c2ccncc2)CC(c2ccccc2)C1 (centres undefined) | inactive
CC1(C)CC(=O)C([N+](=O)[O-])=C(NCCCC(=O)O)C1 | inactive
CN(C)S(=O)(=O)c1cccc(C(=O)OCC(=O)NCc2ccc3c(c2)OCO3)c1 | inactive
COC(C[C@H](O)[C@H](C)[C@@H](O)COCc1ccccc1)OC | inactive
CC(C)C(NC(=O)Cc1ccccc1)C(=O)N1CCN(c2cccc(Cl)c2)CC1 (centres undefined) | inactive
Cc1nc(NC2CCCCC2)c2nnn(Cc3ccccc3Cl)c2n1 | inactive
CCN1CCN(C(c2ccccc2)c2nnnn2Cc2ccc3c(c2)OCO3)CC1 (centres undefined) | inactive

Compound | Potency
CC1Cc2nc(SCC(=O)Nc3ccc4c(c3)OCO4)n(-c3ccc(F)cc3)c(=O)c2S1 (centres undefined) | inactive
COc1ccc(-c2cc(-c3ccccc3)nc3ncnn23)cc1 | inactive
O=C(NCCN1CCOCC1)c1ccc2c(c1)N(Cc1ccc(Cl)cc1)CCS2 | inactive
O=C(CN1CCCC1)Nc1cccc(Cl)c1Cl | inactive
CCC(=O)Nc1nc(-c2cc([N+](=O)[O-])cs2)cs1 | inactive
Cn1c(=O)c2c(ncn2CCO)n(C)c1=O | inactive
COc1ccc(-c2nn(CCC#N)cc2C(=O)Nc2cccc([N+](=O)[O-])c2)cc1OC | inactive
Cc1nc2ncccn2c1-c1csc(Nc2ccc(S(N)(=O)=O)cc2)n1 | inactive
CC(=O)c1ccc(N=C2SCCCN2C(=O)C2CCCCC2)cc1 | inactive
Cc1cc(C)n2nc(CNS(=O)(=O)c3ccc(F)c(C)c3)nc2n1 | inactive
O=C(Nc1ccc(NC(=O)c2ccco2)c(Cl)c1)c1ccccc1 | inactive
COc1ccc(CN2CCN(Cc3ccc(C(F)(F)F)cc3)CC2)cc1 | inactive
COC(/C=C/Nc1ccc(Cl)cc1)=C(C#N)C#N | inactive
Cc1ccc(-n2nc3c(c2NC(=O)c2ccc4c(c2)OCO4)CS(=O)C3)c(C)c1 (centres undefined) | inactive
COc1ccc(OC)c(NC(=O)C2CCCN2C(=O)C2CCC(C)CC2)c1 (centres undefined) | inactive
CCOc1cc(/C=N/Nc2cc(C)nc3ccc(C)cc23)ccc1O | inactive
COc1ccc(C2C(C(=O)c3ccc(C)o3)=C(O)C(=O)N2CC2CCCO2)cc1OC (centres undefined) | inactive
O=C(O)CCc1nn2c3ccccc3n(CC(=O)O)c2nc1=O | inactive
COc1ccc(OC)c(NC(=O)C2CC2c2ccccc2)c1 (centres undefined) | inactive

From PubChem BioAssay AID720518 (National Center for Advancing Translational Sciences (NCATS), 2013)
